15 compounds from PubChem BioAssay (Tox21) can be followed below.

Results filed as inconclusive are left out. Where a call stands in place of a potency, no number is given. Calls of active or inactive are those of the source. Calls come from the whole dose curve; as a rule, active = well fitted cell-killing curve with a large enough effect in the repeat runs; inconclusive = weak or mixed curves, or effect the other way; inactive = flat fitted curve, though single readings scatter.

Experiment [1] in a line: cAMP Responsive Elements (CRE) small molecule antagonists, cell-based qHTS assay: qHTS cell viability counter screen (AID 2060913). Note: nearly all actives have a fitted effect of over 40% in size. Put shortly:
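CRE-bla HEK293T cells were seeded in assay medium with 10% dialyzed FBS, incubated 18 hrs at 37 C, then exposed to compounds plus 0.25 uM final NKH477 for 3 hrs. Viability was read by CellTiter-Glo luminescence after 30 min, in the same wells.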
(qHTS replaces the single test concentration by a dilution series.)

Experiment [2] is described as follows: cAMP Responsive Elements (CRE) small molecule agonists, cell-based qHTS assay: qHTS cell viability counter screen (AID 2060914). Note: nearly all actives have a fitted effect of over 50% in size. The gist of the method: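 HEK 293T CRE-bla; DMEM + 10% dialyzed FBS, 25 mM HEPES; 18 h pre-incubation; compound 3 h, 37 °C/5% CO2; CellTiter-Glo added after reporter read; luminescence after 30 min RT.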

Turning to `COC(=O)C1=C(C)NC(C)=C(C(=O)O[C@@H]2CCCN(Cc3ccccc3)C2)[C@@H]1c1cccc([N+](=O)[O-])c1`, the Potency entry in experiment [1] and in experiment [2] was “inactive” each time.

Turning to `C=CC[N+](C)(C)CC=C`, the Potency entry in experiment [1] and in experiment [2] was “inactive” in each case.

As for `O=P(O)(O)OCC(O)CO` (stereo not given), the Potency result in experiment [1] and in experiment [2] was “inactive” each time.

`CCCCCCCCCCN`: the Potency result in experiment [1] and in experiment [2] was “inactive” in each case.

`Oc1ccc(O)cc1`: the Potency result in experiment [1] and in experiment [2] was “inactive” in each case.

Turning to `CCC(CO)(CO)[N+](=O)[O-]`, the Potency result in experiment [1] and in experiment [2] was “inactive” in each case.

`C=CCOC(=O)c1ccccc1C(=O)OCC=C`: the Potency result in experiment [1] and in experiment [2] was “inactive” throughout.

With `CCCCN1C(=O)c2ccccc2C1=O`, the Potency result in experiment [1] and in experiment [2] was “inactive” throughout.

Turning to `Oc1cccc(Nc2ccccc2)c1`, the Potency result in experiment [1] and in experiment [2] was “inactive” throughout.

Take `CN1CCN(C2=Nc3cc(Cl)ccc3Nc3ccccc32)CC1`: the Potency result in experiment [1] and in experiment [2] was “inactive” throughout.

As to `CC(C)(C)OC=O`, the Potency result in experiment [1] and in experiment [2] was “inactive” throughout.

Regarding `CCCCCNCCCCC`, the Potency entry in experiment [1] and in experiment [2] was “inactive” in each case.

As for `COc1ccc2cc(CCC(C)=O)ccc2c1`, the Potency result in experiment [1] and in experiment [2] was “inactive” throughout.

For `CCCC1CCC(=O)CC1`, the Potency result in experiment [1] and in experiment [2] was “inactive” throughout.

As for `COc1ccc(C(=O)CC(=O)c2ccc(C(C)(C)C)cc2)cc1`, the Potency result in experiment [1] and in experiment [2] was “inactive” throughout.
